a7 integrin act = qHTS for Activators of Integrin-Mediated Alleviation for Muscular Dystrophy | Potency, µM (titrated, usually from 38.3 µM), hits mostly activators | 0.064% of 350,000 active | alpha7betagal myoblasts, beta-gal FDG fluorescence, 48 h; also: nearly all actives have a fitted effect of over 60% in size
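alpha7betagal+/- myoblasts (passage 13, 250/well) treated 48 h at 37C with compounds at 1:260 dilution of DMSO stock. Lysed, then beta-galactosidase activity read as FDG fluorescence (ex 480/em 540) after 30 min, with pre-read for autofluorescence.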
rTrxR1 inhibitor = qHTS Assay for Inhibitors of Mammalian Selenoprotein Thioredoxin Reductase 1 (TrxR1): qHTS; Thioredoxin reductase 1, cytoplasmic (Rattus norvegicus), O89049; 1% of 390,000 active; Potency, µM (top dose mostly 114 µM), most hits filed as inhibitors; recombinant rTrxR1, NADPH fluorescence consumption, selenite substrate; also: nearly all actives have a fitted effect of over 65% in size
Target sequence (O89049 whole entry, looked up): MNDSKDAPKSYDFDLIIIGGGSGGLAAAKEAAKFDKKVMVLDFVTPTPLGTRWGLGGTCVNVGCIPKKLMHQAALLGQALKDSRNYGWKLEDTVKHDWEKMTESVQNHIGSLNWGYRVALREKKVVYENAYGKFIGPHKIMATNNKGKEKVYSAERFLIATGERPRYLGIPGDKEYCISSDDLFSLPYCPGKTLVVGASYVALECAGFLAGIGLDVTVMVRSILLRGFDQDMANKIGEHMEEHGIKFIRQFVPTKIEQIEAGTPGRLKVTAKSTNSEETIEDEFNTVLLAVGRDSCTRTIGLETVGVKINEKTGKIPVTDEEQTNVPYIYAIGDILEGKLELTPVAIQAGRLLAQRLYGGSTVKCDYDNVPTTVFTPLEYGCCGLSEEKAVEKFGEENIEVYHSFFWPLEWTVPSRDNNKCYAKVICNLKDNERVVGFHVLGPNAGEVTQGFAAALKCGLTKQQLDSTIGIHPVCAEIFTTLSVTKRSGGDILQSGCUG
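Rat TrxR1 (90 nM in the dispensed reagent) was pre-reduced with 400 uM NADPH for 5 min at room temperature, then incubated with compound for 15 min. After 400 uM selenite was added, NADPH fluorescence (Ex 340/Em 450 nm) was followed for 8 min.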
GALK inh = qHTS Assay for Inhibitors of Human Galactokinase (GALK); P51570; Purified GALK, Kinase-Glo residual ATP luminescence; Potency, µM (series often up to 57.5 µM), hits mostly inhibitors; 0.007% of 270,000 active
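Luminescence from leftover ATP (Ultra-Glo luciferase/luciferin) served as read-out after a 1 h room-temperature reaction of 5 nM GALK with 35 uM ATP and 100 uM galactose.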
LDHA inh = qHTS assay for inhibitors of human lactate dehydrogenase; purified LDHA, NADH/diaphorase-resazurin fluorescence; active compounds read low; L-lactate dehydrogenase A chain (Homo sapiens), P00338; activity change, % (values are at about 110 or 230 µM); 0.15% of 480,000 active; in the data active = activity change below about -30%; inconclusive = mostly about -25% to -30%
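Human LDH5 (2 nM) was incubated with 0.06 mM NADH and 0.2 mM pyruvate for 5 min at room temperature in Tris pH 7.4. Remaining NADH was coupled through diaphorase/resazurin, and resorufin fluorescence was read at 0 and 20 min.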
PI4K2A inh = qHTS for small molecular inhibitors of PI4K2A. Phosphatidylinositol 4-kinase type 2-alpha (Homo sapiens), Q9BTU6. purified PI4K2A, ADP-Glo luminescence, 1 h; active compounds read low. activity change, negative = inhibition, % at 76.9 µM. 0.13% of 420,000 active. AID 1346378, 2018; in the data active = activity change below about -50%; inconclusive = mostly about -30% to -49%
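ADP-Glo luminescence measured ADP generated by PI4K2A enzyme (4 ug/mL before mixing) with 1.2 mM PI substrate (pre-mix) and 300 microM ATP (pre-mix). Tris pH7.5 buffer with MgCl2, Triton X-100; 1 h reaction at ambient temperature.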
TrxR1 substrate = qHTS Assay for Substrates of Mammalian Selenoprotein Thioredoxin Reductase 1 (TrxR1): qHTS | purified TrxR1 substrate turnover, NADPH consumption readout | Potency, µM (highest dose often 114 µM) | 0.01% of 390,000 active; also: nearly all actives have a fitted effect of over 50% in size
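Rat TrxR1, dispensed at 90 nM, was prereduced with 400 uM NADPH (final) for 5 min at ~22 deg C, then incubated with compound 15 min before 400 uM selenite. A first-read NADPH fluorescence drop versus no-compound background flagged substrates.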
Of the large screens only hits and unclear results are named; the others gave an inactive call; ! = a repeat was not active. Hits are enriched below; roughly 1.1% of the tested compounds scored in any of these assays. Unless noted, calls follow the shape of the dose curve; as a rule, active = well fitted curve in the direction sought with a large enough effect; inconclusive = small, poorly fitted or top-dose-only effect, or another doubt; inactive = no such curve, though single readings can be large; an effect the other way counts as inactive or inconclusive.

FC(F)C(F)(F)Oc1cccc(Nc2nccn3c(-c4cc(C(F)(F)F)cc(C(F)(F)F)c4)cnc23)c1	none (no result: a7 integrin act, rTrxR1 inhibitor, GALK inh, TrxR1 substrate)
O=C(CN1CCCN(S(=O)(=O)c2ccc(Br)cc2)CC1)Nc1ccc2c(c1)OCO2	none (no result: a7 integrin act, rTrxR1 inhibitor, LDHA inh, PI4K2A inh, TrxR1 substrate)
Cc1ccc(S(=O)(=O)CC(=O)c2ccccc2)cc1	rTrxR1 inhibitor 35µM
COc1ccc(N2C(=O)CC(Sc3ncn[nH]3)C2=O)c(OC)c1 (stereo unspecified)	rTrxR1 inhibitor 0.501µM
CCCCC(C(=O)NC1CCCC1)N(C(=O)c1snc(C(N)=O)c1N)c1ccc(C)cc1 (stereo unspecified)	a7 integrin act 10µM
CC1=C(C#N)C(=O)NC(=O)/C1=C\c1ccc(-c2ccc(C)cc2[N+](=O)[O-])o1	rTrxR1 inhibitor 15.8µM
COC(=O)N1C(=O)[C@](c2ccccc2)(C2CCCC2)N1C(=O)OC	rTrxR1 inhibitor inconclusive (no result: GALK inh)
CCCn1nc(C(=O)Nc2nc(C)c(C(C)=O)s2)c2ccccc2c1=O	none (no result: a7 integrin act, rTrxR1 inhibitor, GALK inh, PI4K2A inh, TrxR1 substrate)
CC(=O)Nc1ccc(C(=O)Nc2nc(-c3cccnc3)cs2)cc1	none
Cc1c(C)c2c(OCC(=O)NCc3ccccn3)cc3c(c2oc1=O)CCC(C)(C)O3	rTrxR1 inhibitor 89.1µM (no result: GALK inh)
Oc1ccc(CNc2ccc(F)cc2)c2cccnc12	rTrxR1 inhibitor 0.631µM
CC[C@@]1(c2ccc(C)cc2)C(=O)N(C(=O)OC)N1C(=O)OC	none (no result: a7 integrin act, rTrxR1 inhibitor, GALK inh, LDHA inh, TrxR1 substrate)
CC1(C)CC(=O)C2=C(C1)NC1=C(C(=O)c3ccccc31)C2c1ccc(C(F)(F)F)cc1 (stereo unspecified)	none (no result: a7 integrin act, rTrxR1 inhibitor, GALK inh, PI4K2A inh, TrxR1 substrate)
CCc1ccc2occ(CC(=O)Nc3c(C(=O)Nc4ccc(Cl)cc4)oc4ccccc34)c2c1	none (no result: a7 integrin act, GALK inh)
Cc1ccc(/C=C/C(=O)Nc2ccc(Oc3ccccc3)cc2)o1	rTrxR1 inhibitor inconclusive
O=C(CSc1ccc(Cl)cc1)c1ccco1	rTrxR1 inhibitor 44.7µM
O=C(NCCN1CCCC1)c1ccccc1Cl	none
O=c1[nH]n(-c2ccc(Cl)cc2)c(=O)c(Cl)c1Cl	rTrxR1 inhibitor 22.4µM
CC(=O)Nc1ccc(C(=O)Nc2nc(-c3ccccn3)cs2)cc1	rTrxR1 inhibitor 50.1µM
COc1cccc2sc(N3CCN(C(=O)c4ccc([N+](=O)[O-])o4)CC3)nc12	rTrxR1 inhibitor inconclusive (no result: GALK inh)
COc1ccc(C(NC(=O)c2ccco2)c2ccc(OC)c(OC)c2)cc1 (stereo unspecified)	none
Cc1[nH]n(-c2ccccc2)c(=O)c1C(c1ccc(C(=O)O)cc1)c1c(C)[nH]n(-c2ccccc2)c1=O	none
CCNCc1ccc(C)o1	none (no result: a7 integrin act, rTrxR1 inhibitor, GALK inh, PI4K2A inh, TrxR1 substrate)
COc1ccccc1NC(=O)Cc1csc(NC(=S)Nc2ccc(C)cc2)n1	rTrxR1 inhibitor 8.91µM
COc1ccc(C(NC(=O)/C=C/c2ccco2)c2ccc(OC)c(OC)c2)cc1OC	rTrxR1 inhibitor 4.5µM
CCOC(=O)c1cc(-c2ccc(/C=C3/C(=O)NC(=O)C(C#N)=C3C)o2)ccc1Cl	rTrxR1 inhibitor 10µM
CS(=O)(=O)Nc1cccc(-c2cn3c(n2)SCC3)c1	rTrxR1 inhibitor 31.6µM
CC1(C)CC(=O)C(C2C3=C(CC(C)(C)CC3=O)Oc3ccccc32)C(=O)C1 (stereo unspecified)	rTrxR1 inhibitor 56.2µM
COc1ccc(OCC#CCN2CC(C)OC(C)C2)cc1 (stereo unspecified)	rTrxR1 inhibitor 16µM
O=c1c2ccc(Cl)cc2ncn1Cc1ncc(-c2ccccc2)o1	none (no result: a7 integrin act, rTrxR1 inhibitor, GALK inh, PI4K2A inh, TrxR1 substrate)
O=C(CCS(=O)(=O)c1cccc2nonc12)Nc1c(F)cccc1F	rTrxR1 inhibitor 31.6µM (no result: a7 integrin act, GALK inh)
O=C(CN1CCN(C(=O)c2ccc(I)cc2)CC1)N1CCCCC1	none (no result: a7 integrin act, rTrxR1 inhibitor, GALK inh, PI4K2A inh, TrxR1 substrate)
COC(=O)C1=C(C)N(c2ccc(F)c(Cl)c2)C(=O)C1	rTrxR1 inhibitor 14µM
CCOc1ccc(C(c2c(C)[nH]n(-c3ccccc3)c2=O)c2c(C)[nH]n(-c3ccccc3)c2=O)cc1OC	PI4K2A inh -57.6 (no result: a7 integrin act, GALK inh)
Cc1cc(SCC(=O)Nc2c(F)cccc2F)nc2ccccc12	none (no result: a7 integrin act, rTrxR1 inhibitor, GALK inh, PI4K2A inh, TrxR1 substrate)
COCCn1c(SCC(=O)c2ccc(Cl)cc2)nnc1C(C)C	rTrxR1 inhibitor 6.3µM

Screening data as filed in PubChem.
